From PubChem BioAssay AID1376 (SRMLSC, 2008)
The whole screen tested about 220,000 compounds, of which about 530 (0.24%) were called active. No stated cut-off is given here; in the data, active means inhibition above about 13%; inconclusive means no clear call, values can overlap the other calls; inactive means below that. The full list was thinned out, with actives kept by preference. Entries with a potency or affinity are not part of this list.

Each compound was assayed against Bifunctional protein GlmU (Mycobacterium tuberculosis (strain ATCC 25618 / H37Rv)) (UniProt P9WMN3) (assay: inhibition of mycobacterial GlmU enzyme – biochemical, glucosamine-1-phosphate acetyltransferase (AID 1376;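 further: 0% = complete reaction with vehicle and 100% = reaction without substrate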)). Details: M. tuberculosis GlmU acetyltransferase enzyme assay; stronger effect = higher value;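 tested at 30 µM in the primary screen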.
Chain of Bifunctional protein GlmU (Mycobacterium tuberculosis (strain ATCC 25618 / H37Rv)) (P9WMN3 whole entry, looked up): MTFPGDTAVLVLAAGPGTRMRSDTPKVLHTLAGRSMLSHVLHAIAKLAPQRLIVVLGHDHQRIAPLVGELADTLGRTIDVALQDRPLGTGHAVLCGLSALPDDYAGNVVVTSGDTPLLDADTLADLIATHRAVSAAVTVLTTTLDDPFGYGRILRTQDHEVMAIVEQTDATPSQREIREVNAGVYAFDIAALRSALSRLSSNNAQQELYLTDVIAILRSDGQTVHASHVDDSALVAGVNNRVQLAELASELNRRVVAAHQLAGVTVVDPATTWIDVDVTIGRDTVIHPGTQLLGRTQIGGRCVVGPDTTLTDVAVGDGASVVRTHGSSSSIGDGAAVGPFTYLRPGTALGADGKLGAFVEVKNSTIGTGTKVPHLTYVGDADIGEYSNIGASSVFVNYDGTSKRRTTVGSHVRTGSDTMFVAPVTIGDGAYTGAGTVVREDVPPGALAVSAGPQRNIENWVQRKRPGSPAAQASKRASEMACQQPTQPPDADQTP

**Q.** How did the inhibition turn out when `O=C(Nc1ccncc1)C1CCCN(S(=O)(=O)c2cccc3cccnc23)C1` (stereo unspecified) was run?
**A.** -3.59% (inactive)

**Q.** Which inhibition does the source give for `COc1ccc2c(OC)cc(-c3ccccc3)nc2c1` here?
**A.** 3.08% (inactive)

**Q.** How did the inhibition turn out when `COc1ccc(C(=O)Nc2nc3ccccc3s2)cc1OC` was run?
**A.** 1.41% (inactive)

**Q.** With `Cc1ccc(SC(C)c2nc(-c3ccncc3)no2)cc1` (stereo unspecified) as the compound, how does the inhibition read?
**A.** 5.19% (inactive)

**Q.** Which inhibition does the source give for `O=C(NCc1ccc(C(=O)N2CCC3(CC2)OCCO3)cc1)c1ccc2c(c1)OCO2` here?
**A.** 18.9% (active)

**Q.** For `CC(=O)Nc1ccc2cc3ccc(NC(C)=O)cc3nc2c1`, which inhibition is on record?
**A.** 29.2% (active)

**Q.** For `O=C(/C=C/c1ccco1)Nc1ccccc1N1CCCC1`, which inhibition is on record?
**A.** -0.88% (inactive)

**Q.** With `CC1=NN(C(=O)CSCc2ccccc2)C(O)(c2ccc(Cl)cc2)C1` (stereo unspecified) as the compound, how does the inhibition read?
**A.** 0.2% (inactive)

**Q.** How did the inhibition turn out when `Cc1ccc(NC(=O)CN2C(=O)S/C(=C\c3cc(C)n(-c4cccc(C(=O)O)c4)c3C)C2=O)cc1` was run?
**A.** 0.24% (inactive)

**Q.** Which inhibition does the source give for `Cc1cccc(C)c1NS(=O)(=O)c1ccc2c(c1)NC(=O)CO2` here?
**A.** 7.49% (inactive)

**Q.** `O=C1S/C(=C\C=C\c2ccco2)C(=O)N1c1ccccc1` was tested. Which inhibition did it give?
**A.** 6.89% (inactive)

**Q.** For `CC(=O)Nc1ccccc1C(=O)C(=O)Nc1ccc(C)c(C)c1`, which inhibition is on record?
**A.** -3.19% (inactive)

**Q.** How did the inhibition turn out when `Cc1c(Nc2cc(N3CCOCC3)c3nonc3c2[N+](=O)[O-])c(=O)n(-c2ccccc2)n1C` was run?
**A.** -3.88% (inactive)

**Q.** How did the inhibition turn out when `CN(CCC1CCOCC1)Cc1nc(Cc2ccccc2F)no1` was run?
**A.** 3.72% (inactive)

**Q.** Which inhibition does the source give for `CSc1cccc(NC(=O)CN(Cc2ccc(Cl)cc2)S(C)(=O)=O)c1` here?
**A.** -1.38% (inactive)

**Q.** `Cc1nnc(Sc2cc(NCCO)c([N+](=O)[O-])c3nonc23)s1` was tested. Which inhibition did it give?
**A.** 1.7% (inactive)

**Q.** Which inhibition does the source give for `CCSC1=N/C(=C\c2ccc(-c3ccccc3[N+](=O)[O-])o2)C(=O)S1` here?
**A.** 6.21% (inactive)

**Q.** How did the inhibition turn out when `Cc1cccc(Sc2c([N+](=O)[O-])ncn2C)c1` was run?
**A.** 4.72% (inactive)

**Q.** `Nc1cc(C(=O)O)ccc1Nc1ccccc1` was tested. Which inhibition did it give?
**A.** -4.84% (inactive)

**Q.** Which inhibition does the source give for `CN(C(=O)COc1ccccc1C(=O)NCCc1ccccc1)c1ccccc1` here?
**A.** 1.19% (inactive)

**Q.** With `CCOc1ccc(/C=C(\C#N)C(=O)Nc2cccnc2)cc1` as the compound, how does the inhibition read?
**A.** -3.21% (inactive)

**Q.** `O=[N+]([O-])c1cccc(-c2csc(CS(=O)(=O)Cc3ccco3)n2)c1` was tested. Which inhibition did it give?
**A.** 1.82% (inactive)

**Q.** How did the inhibition turn out when `CCOc1ccc(NC2CCN(C(C)=O)CC2)cc1` was run?
**A.** 4.14% (inactive)

**Q.** `Oc1ccc(O)c(Cc2nc3ccccc3[nH]2)c1` was tested. Which inhibition did it give?
**A.** 14.4% (active)

**Q.** For `CCN(CC)c1ccc(/C=C2/C(=O)NC(=O)N(Cc3ccco3)C2=O)cc1`, which inhibition is on record?
**A.** -0.51% (inactive)

**Q.** How did the inhibition turn out when `Cc1nc(Nc2ccccc2)sc1C(=O)Nc1ccccc1` was run?
**A.** 2.24% (inactive)

**Q.** Which inhibition does the source give for `CN(C)c1ccc(/C=C/c2ccc3c4ccccc4ccc3[n+]2-c2ccccc2)cc1` here?
**A.** 41% (active)

**Q.** `O=C1/C(=C\c2ccc(-c3ccccc3Cl)o2)SC(=S)N1CC1CCCO1` (stereo unspecified) was tested. Which inhibition did it give?
**A.** 7.34% (inactive)

**Q.** Which inhibition does the source give for `O=C(c1cccc(F)c1)N1CCN(Cc2c[nH]c3ccccc23)CC1` here?
**A.** 15% (active)

**Q.** `O=C(O)c1cc2nccc(-c3ccco3)n2n1` was tested. Which inhibition did it give?
**A.** 3.14% (inactive)

**Q.** With `CCN(CC)S(=O)(=O)c1ccc(N2CCOCC2)c(NC(=S)NC(=O)c2ccco2)c1` as the compound, how does the inhibition read?
**A.** 14.6% (active)

**Q.** With `COC(=O)CCN(C(=O)c1cc([N+](=O)[O-])cc([N+](=O)[O-])c1)c1ccccn1` as the compound, how does the inhibition read?
**A.** 9.11% (inactive)

**Q.** How did the inhibition turn out when `C=CCOc1c(CNc2cccc(C(=O)O)c2)cccc1OC` was run?
**A.** -2.58% (inactive)

**Q.** How did the inhibition turn out when `COc1cc(/C=C2/SC(=Nc3ccc(O)cc3)NC2=O)cc(OC)c1O` was run?
**A.** 7% (inactive)

**Q.** Which inhibition does the source give for `Cc1cccc(OCc2nnc(SCc3cc(=O)n4cc(Br)ccc4n3)o2)c1` here?
**A.** 7.11% (inactive)

**Q.** For `CC(C)S(=O)(=O)c1nsc2nc(=O)c(/C=C3\C=Nc4ccccc43)c(N)n12`, which inhibition is on record?
**A.** 14.9% (active)

**Q.** `CCCCC(CC)C1OCC(CN2CCCCC2)O1` (stereo unspecified) was tested. Which inhibition did it give?
**A.** 7.5% (inactive)

**Q.** How did the inhibition turn out when `FC(F)(F)c1ccccc1NC(=S)N1CCN(Cc2ccc3c(c2)OCO3)CC1` was run?
**A.** -0.82% (inactive)

**Q.** With `CC(OC(=O)c1cccs1)C(=O)NCc1cccs1` (stereo unspecified) as the compound, how does the inhibition read?
**A.** -4.58% (inactive)

**Q.** With `Cc1cc2nc(-c3ccc(SCc4ccc(C(=O)O)cc4)nc3)[nH]c2cc1C` as the compound, how does the inhibition read?
**A.** 13.2% (active)

**Q.** `Cc1nc(-c2ccccc2Cl)sc1C(=O)/C=C/N(C)C` was tested. Which inhibition did it give?
**A.** -0.01% (inactive)

**Q.** How did the inhibition turn out when `Cc1ccc(N2C(=O)c3ccccc3C2C(=O)c2cc(C)ccc2O)cc1` (stereo unspecified) was run?
**A.** -7.05% (inactive)

**Q.** `O=C(c1ccccc1)c1ccccc1C(=O)N1CCN(C(=O)c2ccccc2)CC1` was tested. Which inhibition did it give?
**A.** -3.19% (inactive)

**Q.** How did the inhibition turn out when `COc1ccccc1NC=C1C(=O)OC2(CCCCC2)OC1=O` was run?
**A.** 13.1% (active)

**Q.** How did the inhibition turn out when `COc1cc(OC)c(-c2c3cc(O)c(=O)cc-3oc3cc(O)c(O)cc23)cc1OC` was run?
**A.** 8.01% (inactive)

**Q.** Which inhibition does the source give for `O=C(/C=C/c1ccco1)Nc1ccccc1C(=O)O` here?
**A.** 15% (active)

**Q.** How did the inhibition turn out when `Cc1cc(C)cc(C(=O)N2CCN=C2c2ccccc2)c1` was run?
**A.** 13.7% (active)

**Q.** With `O=C(O)c1ccccc1Nc1ccccc1C(=O)O` as the compound, how does the inhibition read?
**A.** -0.95% (inactive)

**Q.** Which inhibition does the source give for `CCc1ccc(CN(C)CCc2ccccn2)cc1` here?
**A.** 1.82% (inactive)

**Q.** Which inhibition does the source give for `Cc1csc(NC(=O)c2sc3nc(-c4cccs4)ccc3c2N)n1` here?
**A.** 0.71% (inactive)

**Q.** Which inhibition does the source give for `Cc1ccccc1OCC(O)Cn1c(Br)nc2c1c(=O)[nH]c(=O)n2C` (stereo unspecified) here?
**A.** 1.77% (inactive)

**Q.** For `CCOc1ccc(N2C(=O)C(Cl)=C(Nc3ccccc3O)C2=O)cc1`, which inhibition is on record?
**A.** 7.85% (inactive)

**Q.** With `Cc1ccc(NC(=O)CSc2nnc(-c3ccco3)c(-c3ccco3)n2)cc1` as the compound, how does the inhibition read?
**A.** 6.2% (inactive)

**Q.** For `CC(C)(C)c1csc(SCC(=O)Nc2ccc(Cl)cn2)n1`, which inhibition is on record?
**A.** 5.51% (inactive)

**Q.** For `C=CCOc1ccc(C2C(C(=O)c3ccco3)=C(O)C(=O)N2c2nnc(C)s2)cc1` (stereo unspecified), which inhibition is on record?
**A.** -3.01% (inactive)

**Q.** `COc1ccc(C(c2c(O)c3ccccc3oc2=O)c2c(C)n(C)n(-c3ccccc3)c2=O)cc1` (stereo unspecified) was tested. Which inhibition did it give?
**A.** 1.51% (inactive)

**Q.** `CC(C)C1NC(=S)N(C2CCCCC2)C1=O` (stereo unspecified) was tested. Which inhibition did it give?
**A.** 1.15% (inactive)

**Q.** `COC(=O)C1C(c2ccccc2)C=CC(c2ccccc2)C1C(=O)O` (stereo unspecified) was tested. Which inhibition did it give?
**A.** 2.66% (inactive)

**Q.** `O=C1C2C3C=CC(CC3)C2C(=O)N1/N=C/c1c(O)ccc2ccccc12` (stereo unspecified) was tested. Which inhibition did it give?
**A.** -1.22% (inactive)

**Q.** How did the inhibition turn out when `O=C(Nc1cccnc1)c1cc2c(ccc3ccccc32)o1` was run?
**A.** 7.23% (inactive)

**Q.** How did the inhibition turn out when `CC(C)c1nnc(NC(=O)CCC(=O)N2CCN(Cc3ccccc3)CC2)s1` was run?
**A.** 3.04% (inactive)
